# Assay results as given in ChEMBL document CHEMBL3988442, “University of Dundee, Small-Polar-MMV Screening Library” (2021).
# Hit rate of the full screen: of about 48,000 compounds, about 13,000 (27%) showed an effect of 50% or more. This is one part of the list.
# Tested on: Wolbachia pipientis
# Test: Anti-Wolbachia Cell-Based Screen
# Type: functional
# Parameters: scale not given: in the data most compounds retested in dose-response had high values
# Details: 5 µM
row,Structure (SMILES),Percent Effect [%]
1,O=C(CCCn1cncn1)N1CCC2(CCCN(CC3CC3)C2=O)C1 (centres undefined),15.06
2,Cn1ncc(C2CC(=O)NCc3nc4ccccn4c32)c1C1CC1 (centres undefined),1.817
3,CN1C(=O)C[C@@H]2[C@@H]1CCN2C(=O)c1ccc[nH]1,-0.2597
4,CC(C)Oc1cccc(C(O)CNC(=O)NCc2cccs2)c1 (centres undefined),-2.917
5,CC(C(N)=O)n1nc(-c2cccs2)cc(N)c1=O (centres undefined),54.84
6,Cc1nn(C)c2nc(N3CCNC(=O)C3Cc3ccccc3)sc12 (centres undefined),4.207
7,COc1ccc2c(c1)C(=O)N(C)C1(CCN(CC3CC3)CC1)N2,-12.56
8,CC(OCC1CC1)C(=O)N1CCCN(c2cccnn2)CC1 (centres undefined),-4.711
9,CNS(=O)(=O)c1cccc(CNC(=O)CCc2ccsc2)c1,10.65
10,c1ccc(C[C@H]2[C@H](N3CCOCC3)CCN2Cc2cccnc2)cc1,-10.76
11,CN(C)CCN(Cc1cccnc1)C(=O)c1ccn(-c2ccccc2)n1,1.059
12,Cc1cnn(CC2CCCN2C(=O)c2cc3ccccc3[nH]c2=O)c1 (centres undefined),-0.3129
13,Cn1cc(C(C)(O)CNC(=O)c2cc(Br)cn2C)cn1 (centres undefined),0.5421
14,O=C1CCC(C(=O)N2CCOC(Cc3ccccc3Cl)C2)=NN1 (centres undefined),-0.3624
15,Cl.NCC1CCCCN1C(=O)Cc1ccc(F)c(F)c1 (centres undefined),-20.4
16,Cc1nnc(N2CC[C@H](OCC3CC3)[C@@H](Cc3ccccc3)C2)s1.O=C(O)C(F)(F)F,-12.39
17,COc1ccc(CNC(Cc2ccsc2)c2ccc(C)cn2)cc1OC.Cl (centres undefined),112.1
18,O=C(CCc1cscn1)NS(=O)(=O)c1ccc2c(c1)CCC2,0.3885
19,CC(=O)NCC(=O)N1CCC(C2CCN(Cc3ccc(Cl)cc3)C2)CC1 (centres undefined),-7.699
20,COCCN(CCOC)C(=O)c1cccc(Cn2nc(C)cc2C)c1,-2.572
21,CC(C)C(=O)N1CCC2(CC1)NC(=O)c1ccccc12.Cl,-14.83
22,Cc1nnc2ccc(C(=O)N3CCSC(C)(C)C3)cn12,-5.569
23,C=C(Cl)CN1CCC(C(=O)c2cc(F)ccc2F)CC1,-0.07038
24,CC(=O)N1CCCC1C(=O)NCCOc1cccc(F)c1 (centres undefined),92.85
25,O=C1NCC[C@]12CN(Cc1ccsc1)C[C@H]2c1ccccc1,6.958
26,O=C(O)C(F)(F)F.O=C(O)C(F)(F)F.O=C(O)C(F)(F)F.c1cncc(COCc2cncc3c2CCN(Cc2ccoc2)C3)c1,108.7

row,Structure (SMILES),Percent Effect [%]
1,COc1ccc(CN(C)[C@@H]2CN(C(=O)c3cccn3C)C[C@H]2O)cc1,98.88
2,Cc1ccc(C(=O)N2CCN(c3ncnc4nc(N)ccc34)CC2)o1,-4.077
3,CCCS(=O)(=O)N1CC(=O)N(Cc2cccc(OC)c2OC)CC(O)C1 (centres undefined),125.8
4,CN(C)c1ccc(C(=O)N2C[C@@H](CN3CCCCC3)[C@@H](CO)C2)cc1,-5.628
5,Cc1ccn2cc(C(=O)N3CCCC3c3c(C)nn(C)c3C)nc2c1 (centres undefined),3.405
6,O=C(CCc1cc(Cl)no1)N1CCCCC1CCn1ccnc1 (centres undefined),-6.627
7,Clc1ccccc1-c1nc(CNC2CCc3ncnn3C2)co1 (centres undefined),83.87
8,CCN(Cc1ccc(Cl)s1)S(=O)(=O)CCOC,-12.02
9,Cc1ccc(CN2Cc3ccnn3CC(C(=O)NCC3CC3)C2)o1.O=C(O)C(F)(F)F.O=C(O)C(F)(F)F (centres undefined),99
10,O=C(O)c1coc(COc2cccc3cnccc23)n1,-2.104
11,COCC(=O)N(C)Cc1nc(N(C)C)ncc1-c1ccncc1,115.9
12,O=C1CC(c2cccnc2)c2c(c(C(=O)O)cn2-c2ccccc2)N1 (centres undefined),6.777
13,Cn1cc(C#N)cc1C(=O)Nc1ccc(CN2CCOCC2)cn1,-7.398
14,c1ccc(-c2noc(C3CCN(CCn4cccn4)CC3)n2)cc1,4.986
15,c1cnn(CCNCc2nnc(C3CC3)o2)c1,-6.862
16,CC(CCn1cccn1)Nc1ccc(-c2nccn2C)nn1 (centres undefined),-7.65
17,Cc1ccccc1CN(CCN(C)C)Cc1ccc(S(C)(=O)=O)cc1,-5.606
18,c1ccc(-n2cc(CNC3CCc4ncnn4C3)cn2)cc1 (centres undefined),107.7
19,OCCN1CCN(CC(O)c2cc(Cl)ccc2Cl)CC1 (centres undefined),-2.66
20,O=C(O)C(F)(F)F.O=C(c1cocn1)N1CCC2(CC1)COC(COCc1ccccn1)C2 (centres undefined),-10.48
21,CS(=O)(=O)CCN1C[C@H](NC(=O)c2cnc(O)cn2)[C@@H](C2CC2)C1,5.128
22,CCC(C)c1csc(NC(=O)Cc2csc(-c3nnc[nH]3)n2)n1 (centres undefined),-13.2
23,COCC1c2nnn(CC3CC3)c2CCN1C(=O)C1CCOCC1 (centres undefined),-9.696
24,COc1ccccc1OCC(=O)n1ncc(C#N)c1N,-0.431
25,Cc1ccc2cc(C(=O)N3CCN(C(=O)N(C)C)CC3)ccc2n1,1.001
26,Cc1cc(C)nc(N2CC[C@@]3(O)CCN(S(=O)(=O)N(C)C)C[C@H]3C2)n1,-0.4533

row,Structure (SMILES),Percent Effect [%]
1,CC(C)c1nc(C2CCCN(C(=O)c3ccc4[nH]nnc4c3)C2)no1 (centres undefined),134.9
2,COCC1c2c(cnn2C)CCN1C(=O)c1cc(C)on1.O=C(O)C(F)(F)F (centres undefined),103.5
3,Cc1csc(Nc2cc(C3CN(C(C)C)C3)nc(C)n2)n1,95.99
4,Cc1nn(C)c(C)c1C1CCCN1CCCc1nc2ccccc2o1 (centres undefined),0.8066
5,CCC(C)N(Cc1ccncc1)Cc1ccccc1Cn1cccn1 (centres undefined),4.156
6,CN1CCC(c2cccc(-c3cccc(C(=O)O)c3)n2)CC1,172.2
7,O=C(O)C(F)(F)F.O=C(O)C(F)(F)F.O=C(O)C(F)(F)F.c1cncc(CN2CC[C@@H]3[C@@H]2CCN3Cc2ccc3c(c2)OCO3)c1,-20.95
8,CC(C)c1nn(C)c(N(C)C)c1CNCC(O)c1ccccc1 (centres undefined),92.25
9,CC(=O)N1CCC(c2cc(C(F)(F)F)nc3nccn23)CC1,113.6
10,Cc1ccc2nc3n(c2c1)[C@@H](CNCc1nccs1)COC3,-1.407
11,CNC(=O)C(C)CN(C)C(=O)Nc1ccc(F)c(-n2cccc2)c1 (centres undefined),-4.138
12,Cc1n[nH]c(C2CN(Cc3ncc(C(C)C)o3)CCO2)n1 (centres undefined),3.962
13,CC(C)O[C@H]1CN(Cc2cnc3c(-c4ccccc4)cnn3c2)C[C@@H]1O,3.276
14,CCOc1ccc(Br)cc1-c1cc(N)[nH]n1.Cl,161.1
15,CCn1ccnc1CN1C[C@@H](NC(=O)C2CC2)[C@H](c2ccc(C)cc2)C1,-6.865
16,CCOCC(=O)N1CCCn2c(nnc2Cn2cccc2)C1,93.36
17,Cc1ccc(C(=O)N2C[C@@H]3CCCO[C@@H]3[C@H](N3CCOCC3)C2)cn1.O=C(O)C(F)(F)F.O=C(O)C(F)(F)F,-9.984
18,CN(c1ccncn1)C1CC2(CCN(C(=O)Cc3cccs3)C2)C1 (centres undefined),98.18
19,CNS(=O)(=O)c1cccc(CNC(=O)NCC2CCOC2)c1 (centres undefined),-2.881
20,CN(Cc1cccc(-n2cccn2)c1)Cc1cccs1,32.49
21,Cc1nccn1C1CCCN(C(=O)c2ccc3cc[nH]c3c2)C1 (centres undefined),104
22,Cc1nn(C)c(C)c1NC(=O)CN1CCc2c(nc(C(C)C)n2C)C1,-19.45
23,c1ccc(-c2nc3c(c(NCCc4c[nH]cn4)n2)CCNC3)cc1,7.707
24,O=C(O)C(F)(F)F.O=C(O)C(F)(F)F.O=C(c1ccncc1)N1CCCn2c(CN3CCCC3)nnc2C1,-6.384
25,CCC(=O)Nc1ccc2c(ccn2CCOC)c1,8.893
26,CC(C(=O)N1CCCN(c2ncccc2C#N)CC1)n1ccnc1 (centres undefined),9.037

row,Structure (SMILES),Percent Effect [%]
1,O=C(Nc1cc(-c2ccncc2)no1)C1CCC1,-23.1
2,COc1ccccc1CN(Cc1cccc(C)c1)C(=O)[C@@H](N)CC(=O)O,3.134
3,CCN(CC)C(=O)CCNC(=O)N(C)Cc1ccc(SC)c(OC)c1,28.83
4,Cc1ccc(Oc2ncccc2CNC(=O)C2COC(=O)N2)c(F)c1F (centres undefined),65.92
5,O=C1OCCN1CCOc1nc(-c2ccccc2Cl)no1,-11.04
6,COCCN1CCC(NCc2c(F)cccc2F)C1 (centres undefined),93.26
7,O[C@]12CC[C@H](CC1)N(Cc1ccc(F)cc1)C2CN1CCOCC1 (some centres undefined),104
8,CCCc1cc(=O)[nH]c2nnc(SCC(=O)OCC)n12,11
9,CC(C)N(C)Cc1ncn2c1CN(CC(=O)N(C)C)CCC2,-4.555
10,Cc1nc(-c2ccc(C(=O)O)cc2)cc(C2CCN(C(C)C)C2)n1 (centres undefined),-2.545
11,Cc1nc(C2CCCN(C(=O)CCCn3ccnc3C)C2)no1 (centres undefined),-5.463
12,CNc1cc(C)nc(-c2cc(NC3CCNCC3)nc3[nH]ccc23)n1,81.74
13,Cc1ccc(-c2nc(CN3CCc4nn(C)c(=O)cc4C3)no2)cc1,-3.521
14,CCCNC(=O)c1ccc(NC(=O)c2cccc(OCC)c2)cc1,17.24
15,O=C(O)[C@@H]1CN(C2CCCC2)C[C@H]1C1CC1,-8.244
16,Cc1cc(C(F)(F)F)cc(N2CCN(Cc3ccccc3)CC(O)C2)n1 (centres undefined),-8.979
17,CC(C)Oc1ncnc2c1CCN(Cc1ccco1)CC2.O=C(O)C(F)(F)F,2.851
18,O=C(NCCCOCC1CC1)Nc1ccc(F)cc1,3.334
19,CNC(=O)c1ccc(C(=O)N2CCC(Nc3cccnn3)CC2)cn1,119
20,O=C(O)C(F)(F)F.O=C(c1cccc(Cl)c1)N1CCCC2(CCCNC2)C1 (centres undefined),-4.426
21,Cc1ccc(S(=O)(=O)N2CCN(Cc3ccncc3)CC2)c(Cl)c1,109.7
22,COc1cccc(N2CCC(CNCc3cccc(C#N)c3)C2)c1 (centres undefined),82.37
23,Cn1ccnc1NC[C@@H]1CCC[C@@H]2CN(Cc3nccs3)C[C@@H]21.O=C(O)C(F)(F)F,-0.855
24,O=C(C1CCOCC1)N1CC[C@@H](O)[C@@H]1Cc1ccccc1,90.42
25,CCNC(=O)NC[C@H]1Cn2c(-c3ccccc3)cnc2CO1,-18.82
26,CC(C)c1ccc(C(CN)N2CCc3sccc3C2)cc1 (centres undefined),134.3
